Measurements as given in PubChem BioAssay.
Active and inactive are the calls of the source.

Key:
Albumin (Bos taurus) = Albumin (Bos taurus) (UniProt P02769); assay: compounds binding labelled BSA control protein – biochemical, small-molecule microarray, Alexa647 label, 635/667 nm fluorescence, artefact control for SMM control protein annotation, profiling panel (AID 1118); details: BSA-A647 binding, fluorescence 635 nm, higher = more signal;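 note: score merges 667 nm emission intensity and signal-to-noise per printed compound spot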
Albumin (Bos taurus), sequence (P02769 whole entry, looked up): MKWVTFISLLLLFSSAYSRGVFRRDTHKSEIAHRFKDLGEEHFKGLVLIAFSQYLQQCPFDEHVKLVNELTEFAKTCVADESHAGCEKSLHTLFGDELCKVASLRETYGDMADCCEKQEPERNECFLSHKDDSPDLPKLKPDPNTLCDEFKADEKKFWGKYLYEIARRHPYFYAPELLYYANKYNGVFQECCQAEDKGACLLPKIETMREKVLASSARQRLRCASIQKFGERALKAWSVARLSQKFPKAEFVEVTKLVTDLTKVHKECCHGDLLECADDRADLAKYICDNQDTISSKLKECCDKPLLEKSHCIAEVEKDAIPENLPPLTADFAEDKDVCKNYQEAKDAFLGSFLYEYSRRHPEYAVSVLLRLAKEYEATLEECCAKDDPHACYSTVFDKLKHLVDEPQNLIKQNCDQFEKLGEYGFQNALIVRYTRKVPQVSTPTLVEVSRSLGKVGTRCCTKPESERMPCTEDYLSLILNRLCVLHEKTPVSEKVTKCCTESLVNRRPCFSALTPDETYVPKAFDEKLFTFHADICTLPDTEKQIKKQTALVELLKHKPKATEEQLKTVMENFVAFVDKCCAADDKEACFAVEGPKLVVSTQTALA

[1] = probe aXIP binding to arrayed compounds – biochemical, NeuroSMM set, 635/667 nm fluorescence, primary screen (AID 1119); details: small-molecule microarray, higher = more signal, called active from +8 up or from −8 down;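 note: probe is the protein aXip251-270 applied at 1 µg/mL to compound-printed slides; binding of probe to printed compounds measured as 667 nm fluorescence plus signal to noise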
[2] = probe aNOTCH3 binding on compound microarray – biochemical, small-molecule microarray, 635/667 nm fluorescence, primary screen (AID 1120); details: higher = more signal;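 note: probe is a biotin-tagged antibody raised against NOTCH3 rather than NOTCH3 protein; score merges spot fluorescence near 667 nm with spot signal to noise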
[3] = probe aNOTCH2 binding on compound microarray – biochemical, small-molecule microarray, 635/667 nm fluorescence, primary screen (AID 1121); details: higher = more signal;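 note: score merges feature fluorescence read at 667 nm with its signal to noise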
[4] = biological target: Carbonic anhydrase 2 (Homo sapiens) (UniProt P00918); assay: compounds binding carbonic anhydrase 2 – biochemical, small-molecule microarray, Alexa647-labelled CAII, profiling panel (AID 1122); details: CAII-A647 binding fluorescence, higher = more signal
[5] = COS7 lysate on small-molecule microarray, probe aHis, 635 nm (AID 1123); details: COS7 cell lysate, fluorescence, higher = more signal;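 note: z-score combines 667nm fluorescence intensity with signal-to-noise per printed compound spot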
[6] = probe aLAP1 signal on lysate-treated microarray – cell lysate, small-molecule microarray, COS7 lysate, primary screen (AID 1124); details: probe aLAP1, fluorescence, higher = more signal;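 note: lysate comes from COS7 cells expressing LAP1 and is applied at 0.3 µg/mL; score merges spot fluorescence near 667 nm with signal-to-noise over triplicate slides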
Sam68 (KHDRBS1) = assay: compounds binding KHDRBS1 protein – biochemical, small-molecule microarray, 635 nm fluorescence, primary screen (AID 1125); details: higher = more signal;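 note: score merges 667 nm channel intensity with signal to noise over triplicate slides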
[7] = system: Chordin-like protein 2 (CHRDL2); assay: compounds binding chordin-like 2 – biochemical, small-molecule microarray, 635 nm fluorescence, primary screen (AID 1126); details: fluorescence 635 nm, higher = more signal;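 note: printed compound slides probed with Chrdl2 protein at 4 µg/mL for 1 h at 4 C; score merges 667 nm emission intensity with signal to noise over three replicate slides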
[8] = biological target: Concanavalin-A (Canavalia ensiformis) (UniProt P02866); assay: compounds binding concanavalin A lectin – biochemical, small-molecule microarray, Alexa647 label, 635 nm, artefact control for SMM control protein annotation, primary screen (AID 1127); details: ConA-A647 binding fluorescence, higher = more signal;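 note: z combines 667 nm emission intensity with signal-to-noise across three replicate slides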
Concanavalin-A (Canavalia ensiformis), sequence (P02866 whole entry, looked up): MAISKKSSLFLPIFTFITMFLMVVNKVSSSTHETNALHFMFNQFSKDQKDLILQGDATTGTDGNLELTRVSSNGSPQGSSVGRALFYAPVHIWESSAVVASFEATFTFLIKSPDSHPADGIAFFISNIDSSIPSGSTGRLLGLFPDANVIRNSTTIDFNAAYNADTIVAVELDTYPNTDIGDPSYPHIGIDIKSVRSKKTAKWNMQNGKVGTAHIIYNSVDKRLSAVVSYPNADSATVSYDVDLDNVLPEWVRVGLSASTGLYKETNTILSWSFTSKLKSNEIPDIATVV

[9] = compounds binding Alexa647 anti-His antibody – biochemical, small-molecule microarray, 635 nm fluorescence, artefact control for SMM control protein annotation, primary screen (AID 1128); details: higher = more signal;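 note: score merges feature fluorescence with signal-to-noise for each printed compound spot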
[10] = system: Human papillomavirus type 1a E7 protein (residues 1-88); assay: HPV1a E7 small-molecule binders, primary screen, biochemical, small-molecule microarray, residues 1-88, 635 nm (AID 1129); details: small-molecule microarray binding, fluorescence 635 nm; higher = more signal
[11] = biological target: Focal adhesion kinase 1 (Homo sapiens) (UniProt Q05397); assay: PTK2 protein binding on printed compound slides – biochemical, small-molecule microarray, 635/667 nm fluorescence, BSA, DTT, primary screen (AID 1130); details: 635 nm fluorescence, higher = more signal;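 note: composite of spot emission at 667 nm and signal to noise over triplicate slides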
Focal adhesion kinase 1 (Homo sapiens), sequence (Q05397 whole entry, looked up): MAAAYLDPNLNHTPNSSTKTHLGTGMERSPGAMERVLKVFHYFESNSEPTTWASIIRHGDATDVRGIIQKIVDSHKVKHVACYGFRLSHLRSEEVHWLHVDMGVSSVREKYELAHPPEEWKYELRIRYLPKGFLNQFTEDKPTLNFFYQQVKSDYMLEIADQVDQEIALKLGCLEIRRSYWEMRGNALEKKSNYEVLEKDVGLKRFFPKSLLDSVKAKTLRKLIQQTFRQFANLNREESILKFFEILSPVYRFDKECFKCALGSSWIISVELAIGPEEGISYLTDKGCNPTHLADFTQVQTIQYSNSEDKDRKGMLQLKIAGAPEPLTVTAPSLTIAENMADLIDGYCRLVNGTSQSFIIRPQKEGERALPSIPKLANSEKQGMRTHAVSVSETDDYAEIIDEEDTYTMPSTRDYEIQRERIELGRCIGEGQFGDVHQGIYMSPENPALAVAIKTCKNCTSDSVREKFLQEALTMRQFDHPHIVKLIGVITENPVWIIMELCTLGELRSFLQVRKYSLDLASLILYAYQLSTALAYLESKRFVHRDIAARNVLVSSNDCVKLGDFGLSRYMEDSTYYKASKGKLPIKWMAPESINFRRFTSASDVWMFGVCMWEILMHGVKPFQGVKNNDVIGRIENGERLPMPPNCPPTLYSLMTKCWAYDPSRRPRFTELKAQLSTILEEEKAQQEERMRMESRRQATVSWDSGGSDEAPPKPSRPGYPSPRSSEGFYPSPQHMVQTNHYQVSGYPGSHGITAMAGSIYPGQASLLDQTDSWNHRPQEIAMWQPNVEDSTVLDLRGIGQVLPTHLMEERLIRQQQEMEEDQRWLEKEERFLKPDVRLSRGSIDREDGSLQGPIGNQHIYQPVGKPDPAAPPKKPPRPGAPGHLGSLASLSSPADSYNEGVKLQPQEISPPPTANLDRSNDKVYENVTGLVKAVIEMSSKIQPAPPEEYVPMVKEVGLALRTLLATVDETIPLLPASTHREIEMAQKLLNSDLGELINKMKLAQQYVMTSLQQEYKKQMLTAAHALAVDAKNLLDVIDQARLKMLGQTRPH

[12] = system: Fibrinogen (Alexa647-labelled); assay: Alexa647-fibrinogen binding to printed small molecules – biochemical, small-molecule microarray, 635/667 nm fluorescence, artefact control for SMM control-protein annotation, profiling panel (AID 1131); details: fibrinogen-A647 binding fluorescence, higher = more signal;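 note: z-score merges 667 nm fluorescence with per-spot signal-to-noise over triplicate slides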
[13] = biological target: Follistatin (Homo sapiens) (UniProt P19883); assay: FST protein binding to printed compounds – biochemical, small-molecule microarray, 635/667 nm fluorescence, primary screen (AID 1132); details: 635 nm fluorescence, higher = more signal
Follistatin (Homo sapiens), sequence (P19883 whole entry, looked up): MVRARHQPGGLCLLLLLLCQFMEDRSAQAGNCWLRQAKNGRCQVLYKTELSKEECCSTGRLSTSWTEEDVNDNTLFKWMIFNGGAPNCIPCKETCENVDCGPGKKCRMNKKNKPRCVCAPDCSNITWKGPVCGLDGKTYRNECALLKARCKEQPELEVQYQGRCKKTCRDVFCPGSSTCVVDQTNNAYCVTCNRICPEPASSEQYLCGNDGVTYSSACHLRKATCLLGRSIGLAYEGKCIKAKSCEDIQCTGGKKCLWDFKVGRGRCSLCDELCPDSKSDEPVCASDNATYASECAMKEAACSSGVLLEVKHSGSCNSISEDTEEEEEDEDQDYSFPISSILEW

[14] = biological target: Fibroblast growth factor 2 (Homo sapiens) (UniProt P09038); assay: basic fibroblast growth factor binding to printed compounds – biochemical, small-molecule microarray, 635/667 nm fluorescence, primary screen (AID 1133); details: FGF2, fluorescence 635/667, higher = more signal
Fibroblast growth factor 2 (Homo sapiens), sequence (P09038 whole entry, looked up): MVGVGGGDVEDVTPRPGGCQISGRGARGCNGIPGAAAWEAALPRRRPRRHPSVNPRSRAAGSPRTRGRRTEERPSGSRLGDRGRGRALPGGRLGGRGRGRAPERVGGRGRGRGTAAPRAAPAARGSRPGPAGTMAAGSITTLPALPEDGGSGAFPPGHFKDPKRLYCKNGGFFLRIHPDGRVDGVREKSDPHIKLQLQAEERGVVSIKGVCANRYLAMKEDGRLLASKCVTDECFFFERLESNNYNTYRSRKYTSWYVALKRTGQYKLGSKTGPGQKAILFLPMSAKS

[15] = JC-1 mitochondrial potential readout, lung cancer cells – cell-based, A549, JC-1 fluorescence, basal, 24 h, 100 nL, profiling panel (AID 1138); details: higher = more signal;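 note: A549 lung adenocarcinoma cells under basal conditions with no added stimulus; test concentration not given here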
Lefty1 = Lefty1 protein binding to printed compounds – biochemical, small-molecule microarray, 635/667 nm fluorescence, primary screen (AID 1139); details: fluorescence 635/667, higher = more signal
[16] = system: wheat germ agglutinin (Triticum aestivum), Alexa647-labelled; assay: Alexa647-WGA lectin binding to printed small molecules – biochemical, small-molecule microarray, 635/667 nm fluorescence, artefact control for SMM control-protein annotation, profiling panel (AID 1140); details: WGA-A647 binding, 635 nm fluorescence, higher = more signal;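 note: score merges 667 nm feature emission with signal to noise over triplicate slides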
[17] = biological target: Luciferin 4-monooxygenase (Photinus pyralis) (UniProt P08659); assay: inhibition of purified Photinus pyralis luciferase – biochemical, luminescence, purified enzyme, 2006 set, primary screen (AID 1141); details: purified firefly luciferase, SteadyGlo luminescence, 30 min; higher = more signal, called active from +8 up or from −8 down;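 note: cell-free assay with purified firefly luciferase at 100 ng per well in PBS; test concentration not given here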
Luciferin 4-monooxygenase (Photinus pyralis), sequence (P08659 whole entry, looked up): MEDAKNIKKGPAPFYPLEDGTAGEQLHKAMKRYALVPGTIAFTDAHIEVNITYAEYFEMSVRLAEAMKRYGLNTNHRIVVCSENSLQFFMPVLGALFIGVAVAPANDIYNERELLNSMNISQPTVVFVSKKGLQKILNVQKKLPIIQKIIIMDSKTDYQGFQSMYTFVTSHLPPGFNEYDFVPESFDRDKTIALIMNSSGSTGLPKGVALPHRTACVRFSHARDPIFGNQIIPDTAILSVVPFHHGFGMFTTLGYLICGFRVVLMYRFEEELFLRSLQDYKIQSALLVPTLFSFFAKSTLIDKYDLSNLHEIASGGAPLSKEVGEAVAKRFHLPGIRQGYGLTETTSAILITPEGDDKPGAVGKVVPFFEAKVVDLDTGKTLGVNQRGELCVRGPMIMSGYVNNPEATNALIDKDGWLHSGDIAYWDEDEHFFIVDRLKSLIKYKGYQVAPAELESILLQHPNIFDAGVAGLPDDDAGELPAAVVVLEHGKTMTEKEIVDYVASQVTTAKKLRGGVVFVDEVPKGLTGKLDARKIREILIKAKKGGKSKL

SMILES | composite z-score (Albumin (Bos taurus)) | composite Z-score [1] | composite z-score [2] | composite z-score [3] | composite z-score [4] | composite z-score [5] | composite z-score [6] | composite z-score (Sam68 (KHDRBS1)) | composite z-score [7] | composite z-score [8] | composite z-score [9] | composite z-score [10] | composite z-score [11] | composite z-score [12] | composite z-score [13] | composite z-score [14] | z-score [15] | composite z-score (Lefty1) | composite z-score [16] | z-score [17]
CCOC(=O)CCN1C(=O)[C@H]2[C@H]3[C@H](O)[C@H](O)CC(=NOCC=C(C)CCC=C(C)C)[C@H]3CC[C@H]2C1=O | -0.269 | -0.113 (inactive) | 0.179 | -0.167 | -0.276 | -0.405 | -0.192 | 0.458 | -0.178 | 0.116 | -1.12 | -0.251 | -0.0341 | -0.161 | -0.975 | 0.404 | 0.64 | -0.893 | -0.503 | 0.0499 (inactive)
CO[C@H]1COC(=O)[C@H](C)COC(=O)[C@@H](OCc2ccccc2)C=C[C@@H]1C | 0.0996 | 0.976 (inactive) | -0.141 | -0.12 | -0.342 | -0.051 | -0.181 | 0.207 | 0.225 | 0.233 | -0.49 | -1.09 | -0.317 | -0.534 | 0.139 | 0.496 | 0.877 | 0.613 | -0.49 | -1.56 (inactive)
CO[C@H]1C[C@@H]2C[C@H](O)CC(CC(=O)O[C@@H](C=CCC(C)C)C[C@@H]3CC[C@H](C)[C@@H](C1)O3)O2 | 0.603 | -0.349 (inactive) | 0.0824 | -0.193 | 0.276 | 1.12 | -0.0223 | 1.3 | 0.629 | 0.389 | 0.583 | 0.959 | 0.122 | 0.707 | 0.719 | 0.361 | -0.589 | 0.749 | 0.0954 | -0.0042 (inactive)
C=CC[C@@H]1C=C[C@H](ON=C2C[C@@H](O)[C@@H](O)[C@@H]3[C@@H]4C(=O)N(CC)C(=O)[C@@H]4CC[C@@H]23)[C@@H](CO)O1 | -0.873 | -0.116 (inactive) | -0.16 | -0.237 | 0.452 | 0.429 | -0.289 | -0.444 | -0.0673 | -1.18 | -2.3 | -1.1 | 0.382 | -1.15 | -0.707 | 0.119 | -0.992 | 0.158 | -1.41 | 1.3 (inactive)
CO[C@H]1COC(=O)CC=C[C@@H](C)COC(=O)[C@H]2CCCN2C(=O)CC=C[C@H]1C | -0.893 | 0.297 (inactive) | -0.122 | -0.166 | -0.516 | -0.916 | 0.449 | 0.536 | 1.19 | -0.923 | -0.19 | -1.54 | -0.0701 | -1.05 | 1.46 | 1.96 | 1.06 | 1.68 | -0.604 | -1.32 (inactive)
CCN1C(=O)[C@H]2[C@H]3[C@H](O)[C@H](O)CC(=NOC(C)CN4CCCc5nc(C)c(C)cc54)[C@@H]3CC[C@H]2C1=O (stereo not given in full) | -0.558 | 0.635 (inactive) | 0.148 | 0.0137 | 0.014 | -0.0995 | 0.284 | 1.05 | 0.893 | -0.471 | -0.245 | 0.509 | 0.335 | 0.116 | 0.703 | 0.462 | 0.623 | 0.737 | -0.393 | 0.126 (inactive)
COc1ccc(-c2cnnc(CCCn3ccnc3-c3ccccc3)n2)cc1 | 0.223 | 0.391 (inactive) | 0.291 | -0.126 | 0.536 | 0.0412 | 1.08 | 0.943 | 0.919 | 0.418 | 1.39 | 0.538 | 0.107 | 0.747 | 0.836 | 0.475 | 0.787 | 0.592 | 0.138 | 0.313 (inactive)
